# Laboratory results published in publication PMC12820563, “FoxP3 forms a head-to-head dimer in vivo and stabilizes its multimerization on adjacent microsatellites”.
# Whole data set: some 16,000 sequences, median “rpm ratio (pull-down/input)” near 0.94, cut for the highest 2% near 1.7. This is one part of a sample in which the highest values are shown more often than they occur.
# Target: T1, MBP-FoxP1dN (Mus musculus, UniProt P58462 326-579)
# T1 sequence: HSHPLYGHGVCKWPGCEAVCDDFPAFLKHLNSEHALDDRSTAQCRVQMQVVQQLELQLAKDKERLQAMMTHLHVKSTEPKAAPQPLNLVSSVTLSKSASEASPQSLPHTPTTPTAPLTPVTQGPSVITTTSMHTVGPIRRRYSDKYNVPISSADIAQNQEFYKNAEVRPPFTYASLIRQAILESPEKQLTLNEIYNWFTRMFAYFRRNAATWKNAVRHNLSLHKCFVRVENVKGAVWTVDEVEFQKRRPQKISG
# Test: PD-seq (MBP pull-down with sequencing); 20 mM Tris-HCl pH 7.5, 100 mM NaCl, 1.5 mM MgCl2, 0.4 uM protein, 0.1 uM dsDNA library, 30 min, room temperature, amylose pull-down; high values mean tight binding
# Settings: protein: recombinant; tags: His6-MBP; chain copies: 2; dsDNA, one strand shown
# Outline: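 Protein and DNA were mixed at 0.4 µM and 0.1 µM and held for 30 min at room temperature in Tris pH 7.5 buffer with NaCl and MgCl2; the protein was a His6-MBP-tagged, N-terminally truncated mouse FoxP3 or FoxP1 fragment from E. coli, and the DNA a Klenow-filled double-stranded degenerate library. Amylose resin captured the complexes, which were washed three times. Binding is read as reads-per-million enrichment of pull-down versus input after Illumina sequencing, with replicates pooled.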
row,Sequence,binding signal
1,GATGATTGTTCTCCCAGCTGATGAATTGTGTACCTCGAGTAAACAAATTTTCCTAATCTTTCTGTTCAAGCGCCATCTAC,1.6 RPM ratio (pull-down/input)
2,GATGATTGTTCTCCCAGCTGATGAATTTGCGTGCTCGAGTAAACAAATTTTCCTAATCTTTCTGTTCAAGCGCCATCTAC,1.05 RPM ratio (pull-down/input)
3,GATGATTGTTCTCCCAGCTGATGAATTTATCGTATCGAGTAAACAAATTTTCCTAATCTTTCTGTTCAAGCGCCATCTAC,1.22 RPM ratio (pull-down/input)
4,GATGATTGTTCTCCCAGCTGATGAATTTCTTGCATCGAGTAAACAAATTTTCCTAATCTTTCTGTTCAAGCGCCATCTAC,1.27 RPM ratio (pull-down/input)
5,GATGATTGTTCTCCCAGCTGATGAATTTAGGTACTCGAGTAAACAAATTTTCCTAATCTTTCTGTTCAAGCGCCATCTAC,0.947 RPM ratio (pull-down/input)
6,GATGATTGTTCTCCCAGCTGATGAATTGATCTGATCGAGTAAACAAATTTTCCTAATCTTTCTGTTCAAGCGCCATCTAC,0.968 RPM ratio (pull-down/input)
7,GATGATTGTTCTCCCAGCTGATGAATTAAGCGCATCGAGTAAACAAATTTTCCTAATCTTTCTGTTCAAGCGCCATCTAC,1.27 RPM ratio (pull-down/input)
8,GATGATTGTTCTCCCAGCTGATGAATTTGTGTTTTCGAGTAAACAAATTTTCCTAATCTTTCTGTTCAAGCGCCATCTAC,2.61 RPM ratio (pull-down/input)
9,GATGATTGTTCTCCCAGCTGATGAATTATTGAAATCGAGTAAACAAATTTTCCTAATCTTTCTGTTCAAGCGCCATCTAC,1.23 RPM ratio (pull-down/input)
10,GATGATTGTTCTCCCAGCTGATGAATTTGCTTTATCGAGTAAACAAATTTTCCTAATCTTTCTGTTCAAGCGCCATCTAC,1.1 RPM ratio (pull-down/input)
11,GATGATTGTTCTCCCAGCTGATGAATTTATTGTTTCGAGTAAACAAATTTTCCTAATCTTTCTGTTCAAGCGCCATCTAC,2.09 RPM ratio (pull-down/input)
12,GATGATTGTTCTCCCAGCTGATGAATTCTTTGTATCGAGTAAACAAATTTTCCTAATCTTTCTGTTCAAGCGCCATCTAC,1.21 RPM ratio (pull-down/input)
13,GATGATTGTTCTCCCAGCTGATGAATTTTTGTGTTCGAGTAAACAAATTTTCCTAATCTTTCTGTTCAAGCGCCATCTAC,1.95 RPM ratio (pull-down/input)
14,GATGATTGTTCTCCCAGCTGATGAATTACAATAATCGAGTAAACAAATTTTCCTAATCTTTCTGTTCAAGCGCCATCTAC,1.83 RPM ratio (pull-down/input)
15,GATGATTGTTCTCCCAGCTGATGAATTCGCTGTATCGAGTAAACAAATTTTCCTAATCTTTCTGTTCAAGCGCCATCTAC,1.04 RPM ratio (pull-down/input)
16,GATGATTGTTCTCCCAGCTGATGAATTCGGACCGTCGAGTAAACAAATTTTCCTAATCTTTCTGTTCAAGCGCCATCTAC,0.773 RPM ratio (pull-down/input)
17,GATGATTGTTCTCCCAGCTGATGAATTCGGGTAGTCGAGTAAACAAATTTTCCTAATCTTTCTGTTCAAGCGCCATCTAC,0.855 RPM ratio (pull-down/input)
18,GATGATTGTTCTCCCAGCTGATGAATTCCCTCCATCGAGTAAACAAATTTTCCTAATCTTTCTGTTCAAGCGCCATCTAC,0.855 RPM ratio (pull-down/input)
19,GATGATTGTTCTCCCAGCTGATGAATTGTTTTGTTCGAGTAAACAAATTTTCCTAATCTTTCTGTTCAAGCGCCATCTAC,1.97 RPM ratio (pull-down/input)

row,Sequence,binding signal
1,GATGATTGTTCTCCCAGCTGATGAATTTTTGTTATCGAGTAAACAAATTTTCCTAATCTTTCTGTTCAAGCGCCATCTAC,2.35 RPM ratio (pull-down/input)
2,GATGATTGTTCTCCCAGCTGATGAATTGAGATGCTCGAGTAAACAAATTTTCCTAATCTTTCTGTTCAAGCGCCATCTAC,1.07 RPM ratio (pull-down/input)
3,GATGATTGTTCTCCCAGCTGATGAATTACCAAAATCGAGTAAACAAATTTTCCTAATCTTTCTGTTCAAGCGCCATCTAC,1.3 RPM ratio (pull-down/input)
4,GATGATTGTTCTCCCAGCTGATGAATTTATGACCTCGAGTAAACAAATTTTCCTAATCTTTCTGTTCAAGCGCCATCTAC,0.986 RPM ratio (pull-down/input)
5,GATGATTGTTCTCCCAGCTGATGAATTAAAAATGTCGAGTAAACAAATTTTCCTAATCTTTCTGTTCAAGCGCCATCTAC,0.979 RPM ratio (pull-down/input)
6,GATGATTGTTCTCCCAGCTGATGAATTGAAAACATCGAGTAAACAAATTTTCCTAATCTTTCTGTTCAAGCGCCATCTAC,1.8 RPM ratio (pull-down/input)
7,GATGATTGTTCTCCCAGCTGATGAATTGACTACATCGAGTAAACAAATTTTCCTAATCTTTCTGTTCAAGCGCCATCTAC,1.22 RPM ratio (pull-down/input)
8,GATGATTGTTCTCCCAGCTGATGAATTTCTTTTGTCGAGTAAACAAATTTTCCTAATCTTTCTGTTCAAGCGCCATCTAC,0.952 RPM ratio (pull-down/input)
9,GATGATTGTTCTCCCAGCTGATGAATTTGTTTGATCGAGTAAACAAATTTTCCTAATCTTTCTGTTCAAGCGCCATCTAC,1.47 RPM ratio (pull-down/input)
10,GATGATTGTTCTCCCAGCTGATGAATTCTATTCATCGAGTAAACAAATTTTCCTAATCTTTCTGTTCAAGCGCCATCTAC,0.915 RPM ratio (pull-down/input)
11,GATGATTGTTCTCCCAGCTGATGAATTGTATATATCGAGTAAACAAATTTTCCTAATCTTTCTGTTCAAGCGCCATCTAC,1.6 RPM ratio (pull-down/input)
12,GATGATTGTTCTCCCAGCTGATGAATTTGCATCCTCGAGTAAACAAATTTTCCTAATCTTTCTGTTCAAGCGCCATCTAC,1.77 RPM ratio (pull-down/input)
13,GATGATTGTTCTCCCAGCTGATGAATTGCCGTCGTCGAGTAAACAAATTTTCCTAATCTTTCTGTTCAAGCGCCATCTAC,0.968 RPM ratio (pull-down/input)
14,GATGATTGTTCTCCCAGCTGATGAATTATGTGTATCGAGTAAACAAATTTTCCTAATCTTTCTGTTCAAGCGCCATCTAC,1.92 RPM ratio (pull-down/input)
15,GATGATTGTTCTCCCAGCTGATGAATTTAGTAAATCGAGTAAACAAATTTTCCTAATCTTTCTGTTCAAGCGCCATCTAC,1.58 RPM ratio (pull-down/input)
16,GATGATTGTTCTCCCAGCTGATGAATTATTGTTTTCGAGTAAACAAATTTTCCTAATCTTTCTGTTCAAGCGCCATCTAC,2.83 RPM ratio (pull-down/input)
17,GATGATTGTTCTCCCAGCTGATGAATTATTCTTATCGAGTAAACAAATTTTCCTAATCTTTCTGTTCAAGCGCCATCTAC,1.08 RPM ratio (pull-down/input)
18,GATGATTGTTCTCCCAGCTGATGAATTGTCCCTCTCGAGTAAACAAATTTTCCTAATCTTTCTGTTCAAGCGCCATCTAC,0.967 RPM ratio (pull-down/input)
